This is part of a sample that, as a whole, favours compounds with a hit. Of some 79,000 tested, about 15% had one in any assay. Rule as the data show it: active = growth inhibition above about 70%; inactive = the rest. Where a SMILES comes first, the peptide text is derived from it. [ ]: non-standard residue; d: D form. ξ: configuration not given here. ξP = O=C(O)C1CCCN1
Columns and labels:
[1] = NCI Yeast Anticancer Drug Screen. Data for the rad50 strain (AID 155);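 also: 0% = growth of vehicle-only cultures of the same strain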; details: S. cerevisiae rad50 strain growth inhibition; at 50.0 µM; stronger effect = higher value
Procedure, shortened: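 Growth of the mutant yeast was measured after compound exposure and referenced to vehicle-treated cultures.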

[2] = NCI Yeast Anticancer Drug Screen. Data for the mec2-1 strain (AID 157); details: S. cerevisiae mec2-1 strain, at 50.0 µM, stronger effect = higher value
Procedure, shortened: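 Compounds were applied to mec2-1 yeast cells. Their growth was then compared with that of vehicle-treated cultures to give growth inhibition.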

[3] = NCI Yeast Anticancer Drug Screen. Data for the sgs1 mgt1 strain (AID 161);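 also: 0% = growth of cultures given vehicle only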; details: S. cerevisiae sgs1 mgt1 strain, at 50.0 µM, stronger effect = higher value
Procedure, shortened: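 Yeast cells carrying a defined DNA-repair defect were exposed to test compounds. Growth inhibition was measured relative to vehicle-treated controls.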

[4] = NCI Yeast Anticancer Drug Screen. Data for the cln2 rad14 strain (AID 165);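 also: 0% = growth equal to vehicle treated cultures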; details: S. cerevisiae cln2 rad14 strain, at 50.0 µM, stronger effect = higher value
Procedure, shortened: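 Strain: cln2 rad14 yeast, altered in cell cycle control and DNA damage repair. Read-out: growth inhibition vs vehicle.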

[5] = NCI Yeast Anticancer Drug Screen. Data for the bub3 strain (AID 167); details: S. cerevisiae bub3 mutant strain, at 50.0 µM, stronger effect = higher value
Procedure, shortened: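 Whole-cell yeast assay. The mutant strain was incubated with compounds, and growth inhibition was determined by comparison with vehicle-treated cells.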

[6] = NCI Yeast Anticancer Drug Screen. Data for the mlh1 rad18 strain (AID 175); details: S. cerevisiae mlh1 rad18 strain growth inhibition; at 50.0 µM; stronger effect = higher value
Procedure, shortened: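 A repair-deficient yeast strain is exposed to test compound, and growth is scored relative to vehicle-treated controls.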

Measured: growth inhibition

Cc1c(-c2ccccc2)[nH]c2cc(Cl)ccc2c1=O
inactive: [1] -28.9% | [2] 2.55% | [3] -16.4% | [4] 13% | [5] 16.9% | [6] -10.3%

Nc1nc(N)c(N=Nc2cc(Cl)c([N+](=O)[O-])cc2Cl)c(=O)[nH]1
inactive: [1] 13.2% | [2] -3.75% | [3] -10.9% | [4] -7.15% | [5] -1.35% | [6] -11.1%

Cc1cc(OCCBr)ccc1[N+](=O)[O-]
inactive: [1] -4.5% | [2] 9.45% | [3] -17.6% | [4] -15.1% | [5] 22.7% | [6] 0.45%

O=C(COC(=O)c1cccc([N+](=O)[O-])c1)c1ccc(Br)cc1
inactive: [1] 6.55% | [2] 20.3% | [3] 1.55% | [4] -16.2% | [5] 7.3% | [6] 5.8%

N#CC(/C(=N/NC(=O)C(=O)NN)C(=O)NC12CC3CC(CC(C3)C1)C2)c1ccccc1 (stereo not drawn)
inactive: [1] 16.1% | [2] 10.8% | [3] 1% | [4] 1.4% | [5] 30.6% | [6] -2.05%

CC(=O)OCCOCN1C(=O)CC(=O)NC1=O
inactive: [1] -10.2% | [2] -10.6% | [3] -4.5% | [4] -5.45% | [5] -22.3% | [6] -30.2%

O=C(COc1c(Cl)c(Cl)c(Cl)c(Cl)c1Cl)Nc1cccc(Cl)c1
inactive: [1] 18.9% | [2] 2% | [3] 5.25% | [4] 15.2% | [5] 21.3% | [6] 22.8%

N=Cc1ccccc1O
inactive: [1] -3.3% | [2] -10.3% | [3] -4.8% | [4] 7.8% | [5] 2.9% | [6] 2.55%

Cc1ccc(Nc2nnc(Nc3ccc(C)cn3)c3ccccc23)nc1
inactive: [1] -10.7% | [2] -12.4% | [3] -4.55% | [4] -18.8% | [5] 4.1% | [6] -7.95%

O=C1C(c2ccccc2)C(c2ccccc2)C(c2ccccc2)C1c1ccccc1 (stereo not drawn)
inactive: [1] 52% | [2] 1.05% | [3] 15.9% | [4] 5.65% | [5] -4.3% | [6] 5.65%

C[C@]12CC[C@@H]3c4ccc(O)cc4CC[C@H]3[C@@H]1CC[C@@H]2OP(=O)(O)O
inactive: [1] -0.15% | [2] -9.95% | [3] -37.1% | [4] -27.4% | [5] -6.45% | [6] -16.6%

O=c1n(-c2ccccc2)c(=O)n2n1C1C=CC2C23C=CC12CCCC3 (stereo not drawn)
inactive: [1] 13.8% | [2] 7.85% | [3] 9.05% | [4] 12% | [5] 26.2% | [6] 22.8%

CCCCCCCCCCCCOc1ccc(Br)cc1
inactive: [1] 11.4% | [2] 9.25% | [3] 19% | [4] -23.4% | [5] -13.4% | [6] 8.7%

O=C1N(Cc2ccccc2)[C@H]2CS(=O)(=O)C[C@@H]2N1Cc1ccccc1
inactive: [1] 0.9% | [2] 4.1% | [3] 8.75% | [4] -10% | [5] 0.85% | [6] 12.7%

c1ccc(SCCC(Sc2ccccc2)Sc2ccccc2)cc1
inactive: [1] -3.45% | [2] 5% | [3] -3.75% | [4] -13.8% | [5] -1.6% | [6] 3.65%

CC(C)=NNC(=S)NC12CC3CC(CC(C3)C1)C2
inactive: [1] 29.4% | [2] 39.3% | [3] 25.1% | [4] -8.7% | [5] 48.7% | [6] 35%

CCOc1ccc(OCC)c(NC(=O)OC(C)C)c1
inactive: [1] -6.35% | [2] -3.25% | [3] 20.3% | [4] -27.5% | [5] 47.5% | [6] 12.9%

NC1=Nc2ccccc2Sc2nnc(-c3ccc(Cl)cc3)n21
inactive: [1] 1.75% | [2] -3.25% | [3] -11.8% | [4] -3.3% | [5] -15.2% | [6] 4.6%

COC(=O)C1C(=O)C=C(C)C(C(=O)OC)C1c1ccccc1 (stereo not drawn)
inactive: [1] 7.7% | [2] -4.2% | [3] 6.15% | [4] -5.85% | [5] 12.5% | [6] 0.25%

CC(=O)NC(NCCN)(c1ccccc1)c1ccccc1
inactive: [1] -9.7% | [2] -26.4% | [3] -8.1% | [4] 11.6% | [5] 9.6% | [6] -8.45%

CC(=O)NC(=O)CCc1ccccc1
inactive: [1] -12.2% | [2] -12.7% | [3] -20.3% | [4] -26.1% | [5] -8.15% | [6] -6%

CC12CCC(/C(=C/N3CCCCC3)C1=O)C2(C)C (stereo not drawn)
inactive: [1] 12.8% | [2] 10.2% | [3] 1.75% | [4] -17.8% | [5] 22.4% | [6] 5.05%

OCCSC1CCCCC1
inactive: [1] 12.1% | [2] 6.35% | [3] -1.55% | [4] 0.1% | [5] -16.1% | [6] 1.5%

CON(C)c1nc(N(C)OC)nc(N(C)OC)n1
inactive: [1] -8.05% | [2] -48.2% | [3] -28.8% | [4] 7.85% | [5] -22.9% | [6] -12.5%

C=C1C(=O)N2CCc3c([nH]c4ccccc34)[C@H]2C[C@@H]1CO
inactive: [1] 5.4% | [2] 2.4% | [3] 4.2% | [4] 5% | [5] 7.05% | [6] 10.8%

COc1ccc(C2OCC(C)O2)cc1OC (stereo not drawn)
inactive: [1] -13.4% | [2] 16.1% | [3] -8.2% | [4] -31.4% | [5] -31.4% | [6] -7.3%

CCOC(=O)C(C)c1nc2cc(N3CCOCC3)c(F)cc2[nH]c1=O (stereo not drawn)
inactive: [1] 24.6% | [2] -7.55% | [3] 11.7% | [4] 28.6% | [5] 5.7% | [6] 4.95%

O=C(c1ccc(F)cc1)c1ccc2ccccc2c1C(=O)O
inactive: [1] 4.4% | [2] 7.65% | [3] 13.1% | [4] 14.3% | [5] 38.2% | [6] -11.3%

CS(=O)(=O)OC[C@@H](O)[C@@H](O)COS(C)(=O)=O
inactive: [1] -2.15% | [2] 7.4% | [3] -1.85% | [4] -57.1% | [5] 3.55% | [6] -6.85%

NCC(=O)N1CCCC1C(=O)NCC(=O)NCC(=O)O (stereo not drawn) (H-G[ξP]GG-OH)
inactive: [1] 11.6% | [2] 0.95% | [3] 4.8% | [4] -32% | [5] -16.9% | [6] 3.15%

NC(N)=N/N=C/c1c(-c2ccc(Cl)cc2)nc2n1CCS2
inactive: [1] -36.6% | [2] -51.6% | [3] -18% | [4] -10.9% | [5] -5.05% | [6] -25.2%

O=S(=O)(Nc1ccc(NS(=O)(=O)c2ccccc2)nc1)c1ccccc1
inactive: [1] 13.8% | [2] -0.55% | [3] 32.1% | [4] -19.9% | [5] 5.3% | [6] -0.75%

CCOC(=O)CSc1[nH]c2nc(C)nc(Cl)c2c1C#N
inactive: [1] -20.7% | [2] 8.3% | [3] -5.2% | [4] -6.65% | [5] -3.45% | [6] 16.6%

Cc1[nH]c2ccc(-c3ccccc3)cc2c1CC(=O)O
inactive: [1] 51.5% | [2] -22.8% | [3] 47.7% | [4] -5.85% | [5] 3.35% | [6] 53.9%

COC(=O)[C@H]1N[C@@H](C(=O)OC)C23CCC[C@H]2CC[C@]1(C(OC)OC)C3
inactive: [1] -3.5% | [2] 2.25% | [3] 14.4% | [4] -3.8% | [5] -0.65% | [6] -16.1%

Cc1cc([N+](=O)[O-])c(C)c(Br)c1C
inactive: [1] -8.45% | [2] -20.2% | [3] -37.7% | [4] 4.65% | [5] -38.5% | [6] -0.85%

COc1cc(Cl)c(CC(=O)c2c[nH]c3ccccc23)cc1OC
inactive: [1] 10.6% | [2] -27.1% | [3] -17.8% | [4] -31.7% | [5] -29.2% | [6] 20.6%

CCN(CC(=O)NC(=O)c1ccccc1)c1ccccc1
inactive: [1] -1.75% | [2] -14% | [3] -4.75% | [4] -34.5% | [5] 5.5% | [6] -12.7%

From PubChem BioAssay (NCI)
